Bioassay records: PubChem BioAssay, National Center for Advancing Translational Sciences (NCATS)
Most compounds without a hit are left out; they make up all but 1.3% or so of the library.
Rango complex inh: Rango-importin beta binding inhibition; actives 0.031% (n = 340,000); Rango CFP/YFP FRET sensor + importin beta, 45 min; Q14974; Potency, µM (titrated, usually from 92.2 µM), for the others: at the top dose inhibition of complex formation;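 further: potency means the concentration at half of the fitted maximal effect; 0% = DMSO wells and 100% = buffer wells lacking importin beta; nearly all actives have a fitted effect of over 15% in size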
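FRET biosensor (snurportin 1 IBB flanked by EYFP and cerulean), 50 nM, with compound 5 min, then 0.125 microM importin beta in PBS, 1 mM DTT, 0.02% Tween-20, 0.1% BSA. CFP/YFP ratio read after 45 min at room temperature; pre-read flags interference.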
Rango release inh: inhibitors of RanGTP-induced Rango-importin beta complex dissociation | Potency, µM (highest dose often 46.1 µM), for inactives: at the highest dose activity change, negative = inhibition | O95149+P62826 | AID 540253 | Biochemical FRET Rango-importin beta, RanGTP-induced dissociation | actives 0.071% (n = 340,000); further: potency means the concentration at half of the fitted maximal effect; % of control where 0% means no effect; nearly all actives have a fitted effect of over 45% in size
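Compounds preincubate 5 min with complex of recombinant Rango and importin beta in PBS with 1 mM DTT. Ran (0.6 uM) loaded with 2 mM GTP plus 0.2 uM RCC1 starts dissociation; FRET is recorded 45 min later.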
KCNH2 WT inh: inhibitors of human wildtype KCNH2 potassium channel; Q12809; actives 0.37% (n = 340,000); U2OS, BacMam KCNH2, thallium flux FluxOr; stronger effect = lower value; activity change, % at 1.84 µM;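 active means maximum activity change below -70%; inconclusive means maximum activity change between -70% and -50%; inactive means maximum activity change above -50%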; further: on the % scale 0 is the no-effect control and ±100 the full control effect
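U2OS cells transduced with wild-type KCNH2 virus are loaded with FluxOr dye for 45 min, and thallium flux is measured in kinetic reads before and after stimulation buffer. Rate constants are normalized to DMSO controls.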
KCNH2 3.1 inh: blocks the human KCNH2 3.1 channel isoform; U2OS KCNH2 3.1, thallium flux FluxOr; stronger effect = lower value; activity change, % (tested at about 1.8 µM); actives 0.95% (n = 340,000); AID 720553;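 active means maximum activity change below -70%; inconclusive means maximum activity change from -70% to -50%; inactive means maximum activity change above -50%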;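 further: thallium influx rate constant from kinetic fluorescence after stimulation buffer; on the % scale 0 is the no-effect control and ±100 the full control effect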
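We transduce U2OS cells with the mutant 3.1 virus, culture them overnight, load FluxOr with Red40 quencher for 45 min, then add stimulation buffer and read kinetically for 2 min to derive a normalized rate constant.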
An asterisk follows results filed as active. Unless noted, the call rests on the fitted dose curve.

CC(=O)C1C(c2ccc(F)cc2)NC(=O)NC1(O)C(F)(F)F (centres undefined) was read as Rango complex inh inconclusive, Rango release inh -1.4%, KCNH2 WT inh -0.1 and KCNH2 3.1 inh 7.5.
For COc1ccc(NC(=O)CN2CCN(CC(=O)Nc3ccc(F)cc3F)CC2)cc1 the results were Rango complex inh -0.3%, Rango release inh 5.6%, KCNH2 WT inh -120.4* and KCNH2 3.1 inh -117.0*.
For Cc1cc(NC(=O)c2ccccc2)ccc1NC(=O)Cc1ccccc1 the results were Rango complex inh 1.3%, Rango release inh -2.6%, KCNH2 WT inh 3.6 and KCNH2 3.1 inh 8.5.
For CCOc1ccc(/C=C2\SC(=S)N(CC(=O)N(CCO)C(C)(C)C)C2=O)cc1 the results were Rango complex inh -2.4%, Rango release inh 2.9%, KCNH2 WT inh 9.8 and KCNH2 3.1 inh 6.4.
`OC(CN1CCN(c2ncc(C(F)(F)F)cc2Cl)CC1)c1ccccc1` (centres undefined) gave Rango complex inh -1.1%, Rango release inh -19.9%, KCNH2 WT inh -3.7 and KCNH2 3.1 inh inconclusive.
O=C(Nc1cccc(S(=O)(=O)N2CCOCC2)c1)C1CC1 was read as Rango complex inh -1.4%, Rango release inh 13.1%, KCNH2 WT inh -8.0 and KCNH2 3.1 inh -12.5.
Screening COc1ccc(NC(=O)CN2CCN(c3ccccc3Cl)CC2)cc1 returned Rango complex inh -4.4%, Rango release inh -10.0%, KCNH2 WT inh 10.9 and KCNH2 3.1 inh -8.0.
For CC(=O)Oc1cccc2c1C(=O)C1CC=CC(OC(C)=O)C1C2=O (centres undefined) the results were Rango complex inh 7.2%, Rango release inh 20.8%, KCNH2 WT inh -15.9 and KCNH2 3.1 inh -4.3.
Screening Cc1ccc(CC(C)(O)CC(C)(O)Cc2ccc(C)cc2)cc1 (centres undefined) returned KCNH2 WT inh -12.2 and KCNH2 3.1 inh -3.1.
COc1ccc(-c2c(NC(=O)CC(C)C)n(C)c3ccccc3c2=O)cc1OC was read as Rango complex inh 0.9%, Rango release inh -6.3%, KCNH2 WT inh -15.7 and KCNH2 3.1 inh -0.2.
COc1cc(NS(=O)(=O)c2c(C)oc3c(F)c(F)c(F)c(F)c23)cc(OC)c1OC was read as Rango complex inh 6.4%, Rango release inh 18.0%, KCNH2 WT inh -78.2* and KCNH2 3.1 inh -9.2.
COc1ccc(C(=O)Nc2ccc(-c3ccc(C)o3)cc2)cc1S(=O)(=O)N1CCOCC1 was read as Rango complex inh -1.8%, Rango release inh 0.1%, KCNH2 WT inh 15.6 and KCNH2 3.1 inh -70.9*.
For CC1CC(C)(C)NC(C)c2ccccc21 (centres undefined) the results were Rango complex inh 3.5%, Rango release inh 6.7%, KCNH2 WT inh -1.3 and KCNH2 3.1 inh -14.8.
Screening Cc1ccc2cc(C(=O)O)c(C)nc2c1 returned Rango complex inh 0.4%, Rango release inh -1.3%, KCNH2 WT inh 4.7 and KCNH2 3.1 inh -87.9*.
CC1CCCCN1C(=O)C1CCN(c2nc(-c3ccccc3)nc3c2CCC3)CC1 (centres undefined) was read as Rango complex inh 2.2%, Rango release inh -8.5%, KCNH2 WT inh 21.5 and KCNH2 3.1 inh -3.5.
`CN(CC(=O)Nc1ccc(N2CCOCC2)cc1)CC(=O)Nc1ccc(N2CCOCC2)cc1` gave Rango complex inh -1.9%, Rango release inh 12.3%, KCNH2 WT inh -30.3 and KCNH2 3.1 inh 6.4.
Screening CN1CCN(c2ccc(NC(=O)c3ccc(-c4ccc(Cl)cc4)o3)cc2)CC1 returned Rango complex inh -4.1%, Rango release inh 10.1%, KCNH2 WT inh 16.1 and KCNH2 3.1 inh -94.8*.
`OC(COCc1ccco1)CN1CCN(C(c2ccccc2)c2ccccc2)CC1` (centres undefined) gave Rango complex inh 0.9%, Rango release inh -10.4%, KCNH2 WT inh -76.2* and KCNH2 3.1 inh -104.4*.
COc1ccc(OCCOC(=O)c2ccc(F)c(S(=O)(=O)N3CCOCC3)c2)cc1 was read as Rango complex inh 0.3%, Rango release inh -0.9%, KCNH2 WT inh 2.1 and KCNH2 3.1 inh 3.2.
For N#Cc1ccc(OCC(O)CN2CCN(C(c3ccccc3)c3ccccc3)CC2)cc1 (centres undefined) the results were Rango complex inh 1.6%, Rango release inh 17.5%, KCNH2 WT inh -84.1* and KCNH2 3.1 inh -99.8*.
COc1ccc(C2(c3ccc(OC)cc3)NC(=O)N(CC(=O)Nc3ccc(OC(F)F)cc3)C2=O)cc1 was read as Rango complex inh -0.4%, Rango release inh 3.1% and KCNH2 WT inh -82.6*.
For NS(=O)(=O)c1ccc(NC(=O)COC(=O)CN2C(=O)C3CC=CCC3C2=O)cc1 (centres undefined) the results were Rango complex inh -1.5%, Rango release inh -0.6%, KCNH2 WT inh -2.9 and KCNH2 3.1 inh -12.1.
COc1cc(OC)cc(C(=O)NC2CC3CCC(C2)N3C)c1 (centres undefined) was read as Rango complex inh 3.7%, Rango release inh -2.2%, KCNH2 WT inh 9.8 and KCNH2 3.1 inh -12.4.
Cc1cc(C)c(CN2CCN(Cc3ccc(C)o3)C(CCO)C2)c(-n2cccn2)c1 (centres undefined) was read as Rango complex inh 2.5%, Rango release inh -9.6%, KCNH2 WT inh -23.3 and KCNH2 3.1 inh -72.4*.
Screening COc1ccc(C(=O)CSc2nc3nn(-c4ccccc4)c(=O)c-3c3n2CCCCC3)c(OC)c1 returned KCNH2 WT inh -10.0 and KCNH2 3.1 inh 2.7.
`COc1cccc(NC(=O)CN2C(=O)COc3ccc(S(=O)(=O)N4CCCCCC4)cc32)c1` gave Rango complex inh 0.1%, Rango release inh 2.9%, KCNH2 WT inh -1.5 and KCNH2 3.1 inh -111.4*.
`CSc1ccc(/C=N/NC(=O)CN2CCN(Cc3ccc(Cl)cc3)CC2)cc1` gave Rango complex inh 2.4%, Rango release inh -2.2%, KCNH2 WT inh -41.3 and KCNH2 3.1 inh -106.2*.
For C=CC[n+]1c(C)csc1Nc1ccc(C(=O)O)cc1 the results were Rango complex inh -0.3%, Rango release inh -13.2% and KCNH2 3.1 inh -79.3*.
For NC(N)=NS(=O)(=O)c1ccc(NC(=S)NC(=O)c2sc3ccccc3c2Cl)cc1 the results were Rango complex inh inconclusive, Rango release inh 20.6µM*, KCNH2 WT inh -7.4 and KCNH2 3.1 inh -4.9.
`COc1ccc(CC2(CO)CCN(Cc3cccn3-c3ccccn3)CC2)cc1` gave Rango complex inh -1.0%, Rango release inh 4.0%, KCNH2 WT inh inconclusive and KCNH2 3.1 inh -108.4*.
`CC(=O)c1csc(-c2cccc(-c3nc4ccc(Cl)cn4c3NC3CCCCC3)c2)c1` gave Rango complex inh 0.0%, Rango release inh 25.5%, KCNH2 WT inh 10.2 and KCNH2 3.1 inh 8.3.
O=C(Nc1ccnn1C1CCN(Cc2ccc(OC(F)F)cc2)CC1)C1CCCC1 was read as Rango complex inh -2.4%, Rango release inh -1.1%, KCNH2 WT inh -102.0* and KCNH2 3.1 inh -82.8*.
For COc1ccccc1NC(=O)CN1CCN(CC(=O)Nc2ccc(F)cc2)CC1 the results were Rango complex inh 0.4%, Rango release inh -2.2%, KCNH2 WT inh -36.2 and KCNH2 3.1 inh inconclusive.
